Measured values published in the supplement of paper PMC10849652.
Of roughly 8,800 targets only a part is listed; those with a hit were picked by preference. About 0.5% of all pairs of compound and target were hits.

How the values were obtained:
Assay in all cases: log2 fold change, soluble protein after heating vs DMSO (PISA); higher = thermal stabilisation; K562 lysate, 10 uM; active = over 0.2 and 3.5 SD of the protein, either way, in both replicates (recomputed)
ibrutinib = compound: C=CC(=O)N1CCC[C@@H](n2nc(-c3ccc(Oc4ccccc4)cc3)c3c(N)ncnc32)C1 [ibrutinib]
How it was run: (§1)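 Pellets of K562 cells were dounce-homogenised in PBS pH 7.4 with 1 mM MgCl2, and the crude extract was held at 1 mg/mL protein for a 30 min treatment with 10 μM compound. Aliquots were heated for 3 min over 48°C-58°C and pooled before NP-40 was added to 0.5% at 4°C. The supernatant from 21,000xg for 90 min was quantified by TMTpro 16plex LC-MS/MS with channel sums equalised. Values are reported from duplicates as log-two fold change in thermal stability relative to solvent controls.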

[1] = compound: CC(=O)c1cnc2ccc(-c3cc(Cl)c(O)c(Cl)c3)nc2c1N[C@H]1CC[C@H](CN(C)C)CC1
How it was run: as §1

ralimetinib = compound: CC(C)(C)Cn1c(N)nc2ccc(-c3[nH]c(C(C)(C)C)nc3-c3ccc(F)cc3)nc21 [ralimetinib]
How it was run: as §1

[2] = compound: CC(C)(O)CC(=O)NCCn1ccc2ncnc(Nc3ccc(Oc4cccc(C(F)(F)F)c4)c(Cl)c3)c21
How it was run: as §1

[3] = compound: CC(C)C1=C2N=C(C=C(N2N=C1)NCC3=CC=CC=C3)NCCCCCCN
How it was run: as §1

[4] = compound: CC1=C(C(CC(=O)N1)C2=CC=C(C=C2)C(F)(F)F)C(=O)NC3=C(C=C4C(=C3)C=NN4)F
How it was run: as §1

[5] = compound: CC1=C(C2=C(C=C1)C(=O)C3=CC=CC=C3N2CCCN)C
How it was run: as §1

[6] = compound: CC1=C(C=C(C=C1)NC(=O)C2=CC(=CC=C2)C(C)(C)C#N)NC3=CC4=C(C=C3)N=CN(C4=O)C
How it was run: as §1

[7] = compound: CC1=C(C=C(C=C1)NC(=O)C2=CC(=CC=C2)N(C)C)NC(=O)C3=CC=C(C=C3)O
How it was run: as §1

[8] = compound: CC1=CC=C(C=C1)SC2=C3C=C(SC3=CN=C2)C(=O)N
How it was run: as §1

vemurafenib = compound: CCCS(=O)(=O)Nc1ccc(F)c(C(=O)c2c[nH]c3ncc(-c4ccc(Cl)cc4)cc23)c1F [vemurafenib]
How it was run: as §1

[9] = compound: CCCS(=O)(=O)Nc1ccc(F)c(C(=O)c2c[nH]c3ncc(Cl)cc23)c1F
How it was run: as §1

barasertib = compound: CCN(CCCOc1ccc2c(Nc3cc(CC(=O)Nc4cccc(F)c4)[nH]n3)ncnc2c1)CCOP(=O)(O)O [barasertib]
How it was run: as §1

[10] = compound: CC[C@@H]1C(=O)N(C)c2cnc(Nc3ccc(C(=O)NC4CCN(C)CC4)cc3OC)nc2N1C1CCCC1
How it was run: as §1

volasertib = compound: CC[C@@H]1C(=O)N(C)c2cnc(Nc3ccc(C(=O)N[C@H]4CC[C@H](N5CCN(CC6CC6)CC5)CC4)cc3OC)nc2N1C(C)C [volasertib]
How it was run: as §1

[11] = compound: CCn1c(C(=O)N(C2CC2)C2CC2)cc2c3c(ncn3C)c(Nc3cc(C)n(C)n3)nc21
How it was run: as §1

[12] = compound: CCn1cc(-c2ccnc3[nH]c(-c4cccc(CN(C)C)c4)cc23)c(-c2ccc(NC(=O)N(C)C)cc2)n1
How it was run: as §1

[13] = compound: CN1CCC(CNc2ccc3ncc(-c4cccc(OC(F)(F)F)c4)n3n2)CC1
How it was run: as §1

saracatinib = compound: CN1CCN(CCOc2cc(OC3CCOCC3)c3c(Nc4c(Cl)ccc5c4OCO5)ncnc3c2)CC1 [saracatinib]
How it was run: as §1

sotrastaurin = compound: CN1CCN(c2nc(C3=C(c4c[nH]c5ccccc45)C(=O)NC3=O)c3ccccc3n2)CC1 [sotrastaurin]
How it was run: as §1

Measured: log2 fold change

EXOC3 (UniProt O60645)
inactive: ibrutinib -0.029 | [1] -0.012 | ralimetinib 0.025 | [2] 0.048 | [3] 0.025 | [4] 0 | [5] -0.042 | [6] 0.037 | [7] 0.067 | [8] 0.004 | vemurafenib 0.049 | [9] 0.021 | barasertib 0.02 | [10] -0.081 | volasertib -0.086 | [11] 0.045 | [12] -0.057 | [13] -0.001 | saracatinib 0.004 | sotrastaurin 0.03

GIGYF2 (UniProt Q6Y7W6)
UniProt Q6Y7W6, sequence (Q6Y7W6 whole entry, looked up): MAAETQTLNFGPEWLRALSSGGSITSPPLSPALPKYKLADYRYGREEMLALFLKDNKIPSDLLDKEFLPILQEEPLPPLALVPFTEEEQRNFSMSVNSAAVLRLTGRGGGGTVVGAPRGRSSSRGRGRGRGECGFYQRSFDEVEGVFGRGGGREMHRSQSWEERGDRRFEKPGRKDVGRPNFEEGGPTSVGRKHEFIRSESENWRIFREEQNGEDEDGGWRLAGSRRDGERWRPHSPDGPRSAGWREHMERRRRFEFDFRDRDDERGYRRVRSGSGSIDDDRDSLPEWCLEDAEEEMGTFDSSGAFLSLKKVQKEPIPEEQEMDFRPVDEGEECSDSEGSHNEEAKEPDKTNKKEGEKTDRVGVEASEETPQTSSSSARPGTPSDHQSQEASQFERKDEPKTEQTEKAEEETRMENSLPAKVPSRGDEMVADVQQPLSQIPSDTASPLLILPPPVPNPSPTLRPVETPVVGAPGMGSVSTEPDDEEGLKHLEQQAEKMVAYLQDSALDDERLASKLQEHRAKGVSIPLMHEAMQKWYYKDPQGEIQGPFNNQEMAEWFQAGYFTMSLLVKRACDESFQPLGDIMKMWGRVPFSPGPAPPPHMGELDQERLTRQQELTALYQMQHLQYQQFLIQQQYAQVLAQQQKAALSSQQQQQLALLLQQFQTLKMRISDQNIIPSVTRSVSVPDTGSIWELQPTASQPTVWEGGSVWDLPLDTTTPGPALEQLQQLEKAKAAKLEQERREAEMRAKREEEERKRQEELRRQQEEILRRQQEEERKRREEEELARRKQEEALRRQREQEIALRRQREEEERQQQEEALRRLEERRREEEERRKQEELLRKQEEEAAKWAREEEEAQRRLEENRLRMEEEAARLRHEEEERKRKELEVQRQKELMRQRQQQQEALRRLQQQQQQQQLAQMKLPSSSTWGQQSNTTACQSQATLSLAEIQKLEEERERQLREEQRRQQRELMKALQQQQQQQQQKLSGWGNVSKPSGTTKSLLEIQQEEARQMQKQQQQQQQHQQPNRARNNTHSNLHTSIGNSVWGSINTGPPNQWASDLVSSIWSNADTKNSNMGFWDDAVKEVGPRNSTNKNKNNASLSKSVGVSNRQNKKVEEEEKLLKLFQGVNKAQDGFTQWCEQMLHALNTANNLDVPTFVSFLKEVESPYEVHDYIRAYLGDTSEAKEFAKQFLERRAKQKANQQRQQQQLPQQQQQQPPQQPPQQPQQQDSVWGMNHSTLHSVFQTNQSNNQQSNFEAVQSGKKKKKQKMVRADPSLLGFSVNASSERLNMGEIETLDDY
inactive: ibrutinib -0.01 | [1] 0.004 | ralimetinib 0.014 | [2] -0.016 | [3] 0.029 | [4] -0.015 | [5] 0.01 | [6] 0.007 | [7] -0.006 | [8] 0.023 | vemurafenib -0.001 | [9] -0.017 | barasertib 0.049 | [10] 0.093 | volasertib -0.05 | [11] -0.001 | [12] 0.028 | [13] -0.055 | saracatinib 0.009 | sotrastaurin -0.001

FAM118B (UniProt Q9BPY3)
UniProt Q9BPY3, sequence (Q9BPY3 whole entry, looked up): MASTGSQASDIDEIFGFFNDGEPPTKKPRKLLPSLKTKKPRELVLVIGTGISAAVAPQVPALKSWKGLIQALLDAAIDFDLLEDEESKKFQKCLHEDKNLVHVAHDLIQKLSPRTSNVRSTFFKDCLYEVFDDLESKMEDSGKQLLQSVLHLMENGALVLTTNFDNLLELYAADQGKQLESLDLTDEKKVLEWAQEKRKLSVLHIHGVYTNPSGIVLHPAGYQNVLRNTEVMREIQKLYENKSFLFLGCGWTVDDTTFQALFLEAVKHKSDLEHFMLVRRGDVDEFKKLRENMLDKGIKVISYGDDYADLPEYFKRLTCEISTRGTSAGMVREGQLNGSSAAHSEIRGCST
inactive: ibrutinib 0.066 | [1] -0.016 | ralimetinib 0.015 | [2] -0.019 | [3] 0.023 | [4] -0.01 | [5] 0.012 | [6] -0.012 | [7] 0.03 | [8] 0.008 | vemurafenib -0.06 | [9] 0.03 | barasertib 0.004 | [10] -0.014 | volasertib 0.001 | [11] 0.022 | [12] -0.03 | [13] -0.027 | saracatinib 0.004 | sotrastaurin 0.048

EIF1 (UniProt P41567)
inactive: ibrutinib 0.026 | [1] 0.015 | ralimetinib -0.016 | [2] 0.011 | [3] 0 | [4] -0.114 | [5] 0.059 | [6] 0.045 | [7] -0.043 | [8] -0.037 | vemurafenib 0.013 | [9] -0.014 | barasertib -0.053 | [10] 0.053 | volasertib 0.023 | [11] -0.05 | [12] 0.009 | [13] 0.084 | saracatinib -0.02 | sotrastaurin -0.042

ENO1 isoform 2 (UniProt P06733)
inactive: ibrutinib -0.043 | [1] 0.008 | ralimetinib 0.02 | [2] -0.07 | [3] 0.028 | [4] -0.009 | [5] -0.013 | [6] 0.023 | [7] -0.002 | [8] -0.015 | vemurafenib 0.02 | [9] -0.005 | barasertib -0.09 | [10] 0.073 | volasertib 0.004 | [11] -0.021 | [12] -0.263 | saracatinib 0.01 | sotrastaurin 0.01
active: [13] 0.269

EP300 (UniProt Q09472)
inactive: ibrutinib 0.084 | [1] 0.117 | ralimetinib -0.026 | [2] -0.011 | [3] -0.07 | [4] 0.423 | [5] -0.011 | [6] -0.035 | [7] -0.025 | [8] -0.008 | vemurafenib -0.018 | [9] -0.01 | barasertib 0.007 | [10] -0.006 | volasertib -0.042 | [11] -0.009 | [12] -0.151 | [13] 0.058 | saracatinib 0.027 | sotrastaurin -0.022

EHD2 (UniProt Q9NZN4)
inactive: ibrutinib -0.004 | [1] 0.035 | ralimetinib 0.054 | [2] -0.027 | [3] -0.005 | [4] 0.066 | [5] 0.063 | [6] 0.019 | [7] 0.059 | [8] 0.017 | vemurafenib 0.046 | [9] 0 | barasertib 0.022 | [10] 0.007 | volasertib -0.111 | [11] 0.005 | [12] 0.016 | [13] -0.066 | saracatinib 0.075 | sotrastaurin 0.017

ENY2 (UniProt Q9NPA8)
UniProt Q9NPA8, sequence (Q9NPA8 whole entry, looked up): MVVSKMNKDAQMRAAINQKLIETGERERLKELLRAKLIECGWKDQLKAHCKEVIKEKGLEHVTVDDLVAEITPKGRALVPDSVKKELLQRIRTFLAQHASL
inactive: ibrutinib 0.161 | [1] 0.038 | ralimetinib -0.021 | [2] 0.057 | [3] 0 | [4] -0.069 | [5] 0.066 | [6] 0.075 | [7] -0.052 | [8] 0.035 | vemurafenib -0.057 | [9] 0.016 | barasertib 0.072 | [10] -0.036 | volasertib 0.033 | [11] 0.048 | saracatinib -0.003 | sotrastaurin -0.003
active: [12] 0.886 | [13] -0.406

FANCI (UniProt Q9NVI1)
UniProt Q9NVI1, sequence (Q9NVI1 whole entry, looked up): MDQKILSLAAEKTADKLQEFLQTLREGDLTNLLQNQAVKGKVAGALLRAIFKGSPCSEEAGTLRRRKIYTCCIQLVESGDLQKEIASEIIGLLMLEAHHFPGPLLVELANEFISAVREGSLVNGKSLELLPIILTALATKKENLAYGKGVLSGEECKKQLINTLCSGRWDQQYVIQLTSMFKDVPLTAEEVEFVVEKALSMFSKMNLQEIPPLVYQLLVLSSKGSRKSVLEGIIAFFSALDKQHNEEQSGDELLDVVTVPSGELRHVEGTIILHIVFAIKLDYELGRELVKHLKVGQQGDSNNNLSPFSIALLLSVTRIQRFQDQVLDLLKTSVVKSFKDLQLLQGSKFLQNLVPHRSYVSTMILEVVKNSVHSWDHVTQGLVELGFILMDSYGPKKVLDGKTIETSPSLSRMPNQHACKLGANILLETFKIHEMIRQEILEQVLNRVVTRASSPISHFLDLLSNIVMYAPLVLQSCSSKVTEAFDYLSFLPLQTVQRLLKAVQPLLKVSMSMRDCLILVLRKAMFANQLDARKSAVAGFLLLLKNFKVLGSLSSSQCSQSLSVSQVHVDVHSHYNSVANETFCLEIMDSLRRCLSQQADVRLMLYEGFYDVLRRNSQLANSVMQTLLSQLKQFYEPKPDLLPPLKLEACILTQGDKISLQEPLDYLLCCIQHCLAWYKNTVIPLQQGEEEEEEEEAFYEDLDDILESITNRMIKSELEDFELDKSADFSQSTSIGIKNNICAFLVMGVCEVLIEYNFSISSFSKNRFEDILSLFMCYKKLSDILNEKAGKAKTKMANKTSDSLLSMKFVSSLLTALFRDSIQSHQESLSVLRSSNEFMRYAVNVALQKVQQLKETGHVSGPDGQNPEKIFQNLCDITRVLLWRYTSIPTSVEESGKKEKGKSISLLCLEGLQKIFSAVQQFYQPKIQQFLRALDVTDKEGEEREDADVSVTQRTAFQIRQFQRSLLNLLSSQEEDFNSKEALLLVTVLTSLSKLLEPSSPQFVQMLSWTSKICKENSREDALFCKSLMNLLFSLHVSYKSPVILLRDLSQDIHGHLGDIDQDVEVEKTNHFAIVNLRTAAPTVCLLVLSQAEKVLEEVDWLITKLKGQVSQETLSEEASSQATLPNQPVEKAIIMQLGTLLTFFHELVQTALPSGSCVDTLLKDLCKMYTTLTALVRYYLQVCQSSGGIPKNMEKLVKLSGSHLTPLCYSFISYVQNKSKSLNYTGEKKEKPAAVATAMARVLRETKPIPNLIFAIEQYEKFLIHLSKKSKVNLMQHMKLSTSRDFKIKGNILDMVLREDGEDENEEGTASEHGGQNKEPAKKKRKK
inactive: ibrutinib -0.024 | [1] 0.022 | ralimetinib 0.02 | [2] -0.024 | [3] -0.038 | [4] -0.021 | [5] 0.026 | [6] 0.002 | [7] 0.033 | [8] 0.014 | vemurafenib 0.018 | [9] 0.021 | barasertib 0.045 | [10] -0.028 | volasertib -0.053 | [11] 0.031 | [12] 0.021 | [13] -0.119 | saracatinib 0.017 | sotrastaurin 0.02

FAM114A2 (UniProt Q9NRY5)
UniProt Q9NRY5, sequence (Q9NRY5 whole entry, looked up): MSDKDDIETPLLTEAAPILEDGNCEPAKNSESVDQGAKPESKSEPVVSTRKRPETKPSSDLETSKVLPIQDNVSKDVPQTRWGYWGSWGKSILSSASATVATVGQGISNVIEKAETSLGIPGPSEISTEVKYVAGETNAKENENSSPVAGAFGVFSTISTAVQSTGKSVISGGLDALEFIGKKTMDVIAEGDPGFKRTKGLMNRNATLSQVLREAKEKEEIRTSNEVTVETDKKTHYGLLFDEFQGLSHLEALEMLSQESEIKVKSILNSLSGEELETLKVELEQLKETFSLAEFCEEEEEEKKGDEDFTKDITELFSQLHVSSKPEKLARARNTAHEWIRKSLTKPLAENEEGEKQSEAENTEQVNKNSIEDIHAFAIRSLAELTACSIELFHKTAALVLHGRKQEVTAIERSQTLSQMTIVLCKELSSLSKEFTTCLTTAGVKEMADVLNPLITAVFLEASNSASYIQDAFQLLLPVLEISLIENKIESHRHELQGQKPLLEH
inactive: ibrutinib -0.016 | [1] -0.061 | ralimetinib -0.036 | [2] -0.11 | [3] 0.057 | [4] 0.171 | [5] 0.06 | [6] -0.069 | [7] 0.005 | [8] 0.012 | vemurafenib 0.054 | [9] 0.049 | barasertib 0.086 | [10] 0.131 | volasertib -0.013 | [11] 0.014 | [12] 0.049 | [13] -0.039 | saracatinib 0.03 | sotrastaurin 0.033

DUS2 (UniProt Q9NX74)
UniProt Q9NX74, sequence (Q9NX74 whole entry, looked up): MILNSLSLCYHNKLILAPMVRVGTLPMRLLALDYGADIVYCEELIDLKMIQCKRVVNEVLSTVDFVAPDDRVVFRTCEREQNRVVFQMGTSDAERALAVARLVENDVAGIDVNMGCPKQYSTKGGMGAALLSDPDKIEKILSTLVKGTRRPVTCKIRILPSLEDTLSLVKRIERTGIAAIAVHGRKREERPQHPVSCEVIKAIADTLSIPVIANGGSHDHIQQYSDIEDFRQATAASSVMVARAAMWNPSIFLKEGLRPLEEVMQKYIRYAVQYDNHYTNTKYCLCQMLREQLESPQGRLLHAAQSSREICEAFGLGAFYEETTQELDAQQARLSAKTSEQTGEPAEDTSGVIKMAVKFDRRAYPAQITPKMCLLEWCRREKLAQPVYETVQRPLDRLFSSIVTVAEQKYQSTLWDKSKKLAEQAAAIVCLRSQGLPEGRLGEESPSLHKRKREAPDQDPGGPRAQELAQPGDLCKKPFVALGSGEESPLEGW
inactive: ibrutinib 0.071 | [1] -0.036 | ralimetinib 0.026 | [2] 0.097 | [3] -0.003 | [4] -0.056 | [5] -0.029 | [6] -0.004 | [7] 0.091 | [8] 0.01 | vemurafenib 0.022 | [9] 0.032 | barasertib -0.026 | [10] -0.033 | volasertib -0.071 | [11] -0.016 | [12] -0.095 | [13] 0.023 | saracatinib -0.095 | sotrastaurin -0.017

EIF2B4 isoform 2 (UniProt Q9UI10)
UniProt Q9UI10, sequence (Q9UI10 whole entry, looked up): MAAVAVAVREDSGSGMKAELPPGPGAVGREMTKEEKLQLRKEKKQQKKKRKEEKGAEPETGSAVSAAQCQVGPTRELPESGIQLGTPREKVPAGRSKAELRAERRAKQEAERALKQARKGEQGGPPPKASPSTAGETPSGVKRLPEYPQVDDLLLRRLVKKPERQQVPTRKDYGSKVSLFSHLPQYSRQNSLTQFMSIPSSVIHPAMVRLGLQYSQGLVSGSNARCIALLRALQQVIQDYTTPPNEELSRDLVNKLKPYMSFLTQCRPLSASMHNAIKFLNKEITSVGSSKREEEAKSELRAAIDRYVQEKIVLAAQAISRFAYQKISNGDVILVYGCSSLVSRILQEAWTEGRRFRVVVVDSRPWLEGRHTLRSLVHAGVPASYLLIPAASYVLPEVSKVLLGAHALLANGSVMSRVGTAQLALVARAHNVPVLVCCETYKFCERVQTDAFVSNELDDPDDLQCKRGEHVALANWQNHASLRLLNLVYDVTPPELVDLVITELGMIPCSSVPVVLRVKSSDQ
inactive: ibrutinib 0.011 | [1] 0.011 | ralimetinib 0.009 | [2] -0.005 | [3] -0.036 | [4] -0.004 | [5] -0.036 | [6] 0.001 | [7] -0.005 | [8] 0.04 | vemurafenib -0.034 | [9] 0.02 | barasertib 0.006 | [10] -0.038 | volasertib -0.017 | [11] -0.004 | [12] -0.02 | [13] 0.002 | saracatinib 0.006 | sotrastaurin -0.004

FADS1, A0A0A0MR51
inactive: ibrutinib 0.011 | [1] 0.178 | ralimetinib 0.094 | [2] 0.094 | [3] -0.003 | [4] -0.032 | [5] 0.002 | [6] 0.113 | [7] -0.08 | [8] -0.115 | vemurafenib -0.041 | [9] 0.145 | barasertib -0.018 | [10] 0.02 | volasertib -0.187 | [11] -0.062 | [12] -0.021 | [13] -0.078 | saracatinib -0.026 | sotrastaurin -0.037

FTSJ1 (UniProt Q9UET6)
UniProt Q9UET6, sequence (Q9UET6 whole entry, looked up): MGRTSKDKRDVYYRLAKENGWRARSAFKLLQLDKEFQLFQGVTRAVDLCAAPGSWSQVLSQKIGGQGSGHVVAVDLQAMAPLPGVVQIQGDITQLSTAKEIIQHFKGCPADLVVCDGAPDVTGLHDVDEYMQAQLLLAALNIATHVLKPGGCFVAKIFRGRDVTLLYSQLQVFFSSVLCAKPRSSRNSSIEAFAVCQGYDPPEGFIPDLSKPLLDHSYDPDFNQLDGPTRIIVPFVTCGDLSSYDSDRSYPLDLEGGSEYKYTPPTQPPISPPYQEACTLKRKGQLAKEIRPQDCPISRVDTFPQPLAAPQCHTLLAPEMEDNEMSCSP
inactive: ibrutinib 0.004 | [1] -0.006 | ralimetinib -0.03 | [2] 0.094 | [3] -0.054 | [4] 0.011 | [5] 0.069 | [6] -0.024 | [7] 0.062 | [8] 0.03 | vemurafenib -0.036 | [9] -0.006 | barasertib -0.043 | [10] -0.04 | volasertib -0.056 | [11] -0.003 | [12] 0.067 | [13] 0.027 | saracatinib -0.018 | sotrastaurin 0.089

EEF1AKNMT (UniProt Q8N6R0)
inactive: ibrutinib -0.016 | [1] 0.017 | ralimetinib 0.096 | [2] 0.023 | [3] 0.017 | [4] -0.003 | [5] -0.024 | [6] 0.002 | [7] -0.021 | [8] 0.002 | vemurafenib -0.007 | [9] 0.041 | barasertib 0.008 | [10] -0.08 | volasertib -0.026 | [11] 0.053 | [12] -0.026 | [13] -0.031 | saracatinib -0.017 | sotrastaurin 0.008
